The record followed here is PubChem BioAssay AID686979 (National Center for Advancing Translational Sciences (NCATS), 2013).

The campaign covered roughly 420,000 compounds. About 50,000 (12%) were called active. About 26% were inconclusive and are not listed. The call rests on the fitted dose curve; in most records, active means well fitted inhibition curve with a large enough effect; inconclusive means small, poorly fitted or top-dose-only effect; inactive means flat fitted curve, though single readings scatter. The entries come from a sample that favours actives as a whole. A call without a number means that no potency is given here.
Potency means the concentration at half of the fitted maximal effect.

The assay is described as follows: qHTS for Inhibitors of human tyrosyl-DNA phosphodiesterase 1 (TDP1): qHTS in cells in presence of CPT. Further: nearly all actives have a fitted effect of over 55% in size. The settings on record: chicken DT40 Tdp1-/-;hTDP1 cells + 20 nM CPT, ATP luminescence, 48 h; series mostly up to 46.2 µM. A digest of the protocol: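 Chicken DT40 Tdp1-/- cells stably complemented with human TDP1 were seeded at 400 cells/well in medium containing 20 nM camptothecin, exposed to pin-transferred compounds, and grown at 37 °C for at least 48 hr. Viability was read as ATP luminescence.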
(In general: In qHTS, concentration-response curves come from the screen itself.)
On to `COc1ccccc1C(=O)NC(=O)COC(=O)c1ccco1`, for which the Potency result was “inactive”.
Next, `CC(=O)Nc1ccc(C(=O)Nc2cc(S(=O)(=O)N3CCOCC3)ccc2N2CCOCC2)cc1`: “inactive”; `Cc1ccccc1-c1nc(SCC(=O)N(C)c2ccccc2)c2c(=O)n(C)c(=O)n(C)c2n1`: 20.6 µM (active); `O=C(COC(=O)c1cc(S(=O)(=O)N2CCCCC2)ccc1Cl)NCc1ccco1`: “inactive”.
Take `Cc1ccc(F)cc1NC(=O)c1cccc(N(C)C)c1`: the Potency entry is “inactive”.
The figure for `COc1ccc(Cc2nc3ccc(C(=O)NCc4ccccc4C)cc3o2)cc1` is 20.6 µM (active); for `COc1ccccc1CNC(=O)C1CCN(C(=O)[C@@H]2Cc3ccccc3CN2)CC1` it is “inactive”; for `Cc1ccc(NC(=O)Cc2nc(COC(=O)C(C)NS(=O)(=O)c3ccc(C)cc3)cs2)cc1` (configuration not stated) it is “inactive”.
Turning to `O=C(/C=C/c1cccc([N+](=O)[O-])c1)OCC(=O)N1CCOCC1`, the Potency result was “inactive”.
`CC1CN(S(=O)(=O)c2cccc(C(F)(F)F)c2)CN1C(=O)N1CCOCC1` (configuration not stated): the Potency result was “inactive”.
With `CCn1c(CNC(=O)c2ccc(OC)c(OC)c2)nnc1SCC(=O)Nc1ccccc1`, the Potency entry is “inactive”.
The entry for `COc1ccc(Cl)cc1N(CC(=O)N1CCCCC1)S(C)(=O)=O` is “inactive”.
On to `CCOC(=O)C1CCCN(C(=O)c2ccc(C)c(F)c2)CC1` (configuration not stated), for which the Potency entry is “inactive”.
`NS(=O)(=O)c1ccc(CNC(=S)NC(=O)c2ccco2)cc1`: the Potency result was “inactive”.
Turning to `CCc1ccc2c(c1)C(c1ccc([N+](=O)[O-])cc1)=NNC(c1ccccc1)=N2`, the Potency entry was “inactive”.
The entry for `CCC(=O)Nc1nnc(S(=O)(=O)N2CCCc3ccccc32)s1` is “inactive”; for `CCOc1ccc2c(=O)c(-c3ccc4c(c3)OCCCO4)c(C)oc2c1` it is 18.4 µM (active); for `Cc1nnc(Sc2nc3c(c(=O)[nH]c(=O)n3C)n2Cc2ccccc2)s1` it is “inactive”.
Next, `COCCNC(=O)C(c1ccc(C)o1)N(Cc1cccs1)C(=O)c1snc(C(N)=O)c1N` (configuration not stated): “inactive”.
The entry for `COc1ccc(CCNC(=O)c2cnc(Cl)c(Cl)c2)cc1` is “inactive”.
In the case of `O=C(Nc1cccc(C(F)(F)F)c1)c1cc(Br)cc(Br)c1O`, the Potency was 11.9 µM (active).
Next, `O=C(C(Cl)Cl)N1CCN(c2ccccn2)CC1`: “inactive”; `Cc1ccnc2nc(C(=O)Nc3nnc(-c4ccccc4)o3)nn12`: “inactive”.
Next, `CCN(Cc1ccccc1)S(=O)(=O)c1cc2c3c(c1)CCN3C(=O)CC2`: “inactive”; `CCCCOC(=O)Nc1nnc(CC(=O)NCc2ccccc2)s1`: “inactive”; `CC1(C)CC2CC(C)(CN2c2ncnc3ccc(Br)cc23)C1` (configuration not stated): 5.17 µM (active).
The entry for `COc1c(C)cccc1C(=O)Nc1cc(Cl)ccc1N1CCOCC1` is “inactive”; for `Cn1c(CNC(=O)c2ccco2)nnc1SCC(=O)N1CCN(c2ccccc2)CC1` it is “inactive”; for `COc1cccc(NC(=O)CSc2nnc(-c3cccnc3)o2)c1` it is “inactive”.
Regarding `COCCc1nn2c(=O)cc(COC(=O)c3cc(OC)c(OC)c(OC)c3)nc2s1`, the Potency entry was “inactive”.
Next, `CC(=O)Nc1ccc(S(=O)(=O)N2CCCC2C(=O)O)cc1` (configuration not stated): “inactive”.
The entry for `O=C1C[C@@H]2c3c(cccc3CN1Cc1ccccc1)C[C@@H](O)[C@H]2O` is “inactive”.
The figure for `CCCn1c2ccccc2c2cnn(CC(=O)NCCCOC(C)C)c(=O)c21` is 23.1 µM (active).
For the compound `N#Cc1c(C(F)(F)F)cc(-c2cccs2)nc1N1CCCCC1`, the Potency entry is “inactive”.
In the case of `N#Cc1c(-c2ccccc2)nc(SCc2cccc(C(F)(F)F)c2)[nH]c1=O`, the Potency entry was “inactive”.
Next, `Cn1c(=O)[nH]c2c(c(C(=O)O)nn2C)c1=O`: “inactive”.
The figure for `COc1ccc(/C=C/C(=O)Nc2ccc(C34CC5CC(CC(O)(C5)C3)C4)cc2)cc1OC` is 2.31 µM (active); for `Cc1nc2ccc(NC(=O)C3CCCCC3)cc2s1` it is “inactive”; for `O=C(Nc1cccc(Cl)c1)c1cc(S(=O)(=O)N2CCCCC2)c[nH]1` it is “inactive”.
The entry for `Cc1ccc(S(=O)(=O)NC2(C(F)(F)F)NC(=O)N(CCc3ccccc3)C2=O)cc1` (configuration not stated) is “inactive”; for `Cc1ccc(S(=O)(=O)N2CCOCC2)cc1NC(=O)c1ccncc1` it is “inactive”; for `COc1cc(OC)cc(C(=O)NC2CCN(C(=O)N3c4ccccc4Sc4ccccc43)CC2)c1` it is 29.1 µM (active).
As for `O=C(CCN1C(=O)[C@H]2CC=CC[C@H]2C1=O)NCc1nc(-c2ccccc2)no1`, the Potency result was “inactive”.
With `COc1cc(CC(=O)Nc2nc(-c3ccc(F)c(F)c3)cs2)cc(OC)c1OC`, the Potency was 7.31 µM (active).
Next, `Cc1ccccc1C(=O)N1CCN(c2ccc(NC(=O)c3cccs3)cc2)CC1`: 18.4 µM (active); `CC(C)OCCCNc1nc2c(c(=O)n(Cc3ccccc3F)c(=O)n2C)n1C`: “inactive”; `CC(NC(=O)CN(C)S(=O)(=O)c1ccc(F)cc1)C1CC2CCC1C2` (configuration not stated): “inactive”.
Next, `Cn1c(C(=O)N2CCC(C(N)=O)CC2)cc2c(=O)n(C)c3ccccc3c21`: “inactive”.
Take `Cc1ccc2nc(-c3ccncc3)cc(C(=O)Nc3ccncc3)c2c1`: the Potency is 13 µM (active).
Next, `Cc1ccc(NC(=O)Cn2cnc3nc4c(cc3c2=O)CCCC4)cc1Cl`: “inactive”; `Cc1ccc(C=O)cc1Cl`: “inactive”; `Cc1cc(OCCCN2CCN(Cc3ccccc3)CC2)ccc1[N+](=O)[O-]`: 23.1 µM (active).
Next, `O=Cc1c(Nc2ccccc2Cl)nc2ccccn2c1=O`: “inactive”; `COc1ccccc1CNS(=O)(=O)c1cc2c3c(c1)CCC(=O)N3CCC2`: “inactive”.
The entry for `Cc1ccc(S(=O)(=O)N2CCN(C(=O)COC(=O)c3c(C)noc3C)CC2)c(C)c1` is “inactive”; for `C/C=C/C=C/C(=O)OCC(=O)Nc1ccc(Cl)cc1` it is “inactive”.
Take `COc1cccc(C(=O)NCCSc2ccc(Br)cc2)c1`: the Potency result is “inactive”.
Next, `CNC(=O)Nc1cc(C(C)(C)C)no1`: 16.4 µM (active); `CC1(C)CC(=O)C=C(c2ccc(Cl)c(C(F)(F)F)c2)C1`: “inactive”.
The entry for `COC(=O)c1ccc(NS(=O)(=O)c2cc3c4c(c2)C(C)C(=O)N4CCC3)cc1` (configuration not stated) is “inactive”.
Next, `COCC(C)NS(=O)(=O)c1ccc(N2CCCCS2(=O)=O)cc1` (configuration not stated): “inactive”.
With `Cc1cccc(NC(=O)COC(=O)c2ccccc2OCc2cccc(Br)c2)c1`, the Potency was 17.8 µM (active).
Next, `COc1ccc([N+](=O)[O-])cc1NC(=O)CC1SC(=Nc2cccc(C)c2C)N(/N=C(\C)c2ccc(C)cc2)C1=O` (configuration not stated): “inactive”; `Cc1ccc(C)c(S(=O)(=O)n2nc(C)c(S(=O)(=O)N3CCC(C)CC3)c2C)c1`: “inactive”; `CCOC(=O)C1=C(C)c2ccccc2OC1(C)C(=O)OCC` (configuration not stated): “inactive”.
Next, `COc1ccc(CNC(=O)[C@H](Cc2c[nH]c3ccccc23)NC(C)=O)cc1OC`: “inactive”; `c1ccc(-c2cn3cccnc3n2)cc1`: “inactive”.
Next, `COc1cccc(CCNC(=O)COc2cccc3c2OC(C)(C)C3)c1`: “inactive”.
On to `CCCCNC(=O)OC1CC2CC1[C@H]1CCCCN1C2=O` (some centres not stated), for which the Potency result was “inactive”.
Next, `Cn1c(=O)[nH]c(=O)c2c1nc(NCCc1ccccc1)n2Cc1ccc(F)cc1`: 23.1 µM (active); `COC(=O)c1cccc(N2C(=O)C3C4C=CC(CC4)C3C2=O)c1` (configuration not stated): “inactive”.
Next, `COc1cc2[nH]c(O)c(C=O)c2cc1OC`: “inactive”; `O=C(CNC(=O)c1ccccc1)Oc1ccc([N+](=O)[O-])cc1`: “inactive”.
Next, `O=C1NC(Nc2nc3ccccc3s2)(C(F)(F)F)C(=O)N1C1CCCCC1` (configuration not stated): 25.9 µM (active); `CN1OC[C@@H]2CN(C(=O)c3cccc4ccccc34)[C@H](c3ccc(N4CCCCC4)cc3)C[C@@H]21`: “inactive”; `CCCN(CCC)CCNC(=O)c1ccc2c(c1)NC(=O)C(CS(=O)(=O)Cc1cccc(Br)c1)N2` (configuration not stated): “inactive”.
Regarding `COc1cc(-c2n[nH]c(=S)n2Cc2ccccc2)cc(OC)c1OC`, the Potency entry is “inactive”.
As for `Cc1cccc(OCC(=O)NCCCNC(=O)c2ccccn2)c1`, the Potency entry is “inactive”.
Next, `O=C(CCc1cn(Cc2ccc(F)cc2)c2ccccc12)NC1CCCCC1`: “inactive”; `Cc1ccccc1NC(=O)CCOc1ccccc1`: “inactive”.
Consider `C=CCc1cc(S(=O)(=O)c2ccc(O)c(CC=C)c2)ccc1O`, for which the Potency result is “inactive”.
Next, `Cc1cc(C)nc(NS(=O)(=O)c2ccc(N3C(=O)C4CCCCC4C3=O)cc2)n1` (configuration not stated): “inactive”.
Next, `Cc1cccc(N2CCN(C(=O)/C=C/c3ccco3)CC2)c1C`: 16.4 µM (active).
The entry for `C=CCOC(=O)C1=C[C@@H](c2ccccc2)C[C@@H](OCc2ccc(CO)cc2)O1` is “inactive”; for `COc1cccc(-c2nc(Nc3ccncc3)c3ccccc3n2)c1` it is 8.2 µM (active).
Turning to `CCc1nc2ccc(C(=O)NC3CCN(Cc4ccccc4)CC3)cn2c1N(C)CCN1CCOCC1`, the Potency entry was “inactive”.
As to `Cc1cc(C(=O)Cn2cnc3cc([N+](=O)[O-])ccc3c2=O)c(C)n1CC1CCCO1` (configuration not stated), the Potency was 14.6 µM (active).
Next, `Cc1cc(C)nc(SCC(=O)c2ccc(Cl)cc2)n1`: “inactive”; `CCN(CC)C(=O)CSc1nc2ccccc2o1`: “inactive”; `COc1cc([N+](=O)[O-])ccc1NC(=O)CN1CCCC1`: “inactive”.
The entry for `O=C(Nc1ccc(S(=O)(=O)N2CCCCC2)cc1)c1cnccn1` is “inactive”.
The entry for `CNC[C@H]1OCc2cnnn2CCCC(=O)N([C@H](C)CO)C[C@@H]1C` is “inactive”; for `CC(=O)c1c(C)[nH]c(C(=O)OCC(=O)Nc2c(C)n(C)n(-c3ccccc3)c2=O)c1C` it is “inactive”.
With `CCCCN(CC)CCCNC(=O)Cn1ncc2c([nH]c3ccc(C)cc32)c1=O`, the Potency entry was “inactive”.
Next, `CCOc1ncccc1C(=O)OCC(=O)c1c[nH]c2ccccc12`: “inactive”.
Next, `O=S(=O)(c1cccc(C(F)(F)F)c1)N1CCN(c2nc(-c3cccs3)nc3ccccc23)CC1`: “inactive”.
On to `Cc1cc(C)cc(OCC(=O)NC(C)c2ccccc2)c1` (configuration not stated), for which the Potency result is “inactive”.
Next, `CC(C)n1c(=O)[nH]c2cc(C(=O)Nc3ccccc3)ccc21`: “inactive”; `CCC(C)N(C(=O)CSc1ncnc2c1cnn2-c1ccccc1)C1CCS(=O)(=O)C1` (configuration not stated): “inactive”; `CCOc1cc(/C=N/O)ccc1OCc1ccccc1F`: “inactive”.
The figure for `COC(=O)c1c(-c2ccsc2)oc2ccc(-c3cc(OC)c(OC)c(OC)c3)cc12` is 18.4 µM (active); for `O=C(COc1ccc(Br)cc1)OCC(=O)c1ccc[nH]1` it is “inactive”.
